Screening results deposited in PubChem by National Center for Advancing Translational Sciences (NCATS).
IL1B secr inh: inhibitors of inflammasome signaling (IL-1 beta secretion); activity change, % at 57.5 µM; 4.7% of 360,000 active; THP-1 LPS/ATP IL-1B secretion, AlphaLISA, 16 h; active compounds read low; in the data active = activity change below about -50%; inconclusive = mostly about -30% to -49%; also: % is scaled to controls: 0 for no effect and ±100 for the full control effect
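Secreted IL-1B measured by AlphaLISA bead assay after 16 h compound exposure of THP-1 cells; compounds (final up to 57.5 uM) added 1 h before LPS (250 ng/mL) and ATP (1.25 mM) stimulation; lower signal means less secretion.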
TGFb inhibitor: blocks TGF-b signaling. HepG2 CAGA-GFP TGF-b/SMAD3 reporter, GFP fluorescence, 18 h; TGF-beta stimulated, 500 pg/mL final. Potency, µM (titrated, usually from 46.1 µM), for inactives: at the top dose activity, negative = inhibition, actives largely listed as inhibitors. 1.2% of 410,000 active. AID 588855; also: potency is read from the fitted curve at half-maximal effect; % is scaled to controls: 0 for no effect and ±100 for the full control effect; nearly all actives have a fitted effect of over 65% in size
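Inhibition was scored as loss of TGF-beta-induced (500 pg/mL final, 18 hours, 37 degrees C) GFP in HEPG2 cells carrying a CAGA-GFP reporter, in DMEM with 1% FBS. Well GFP was summed per cell; Activity was normalised to unstimulated and stimulated DMSO wells, then concentration-response fitting.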
ATXN2 expr inh: reduces ATXN2 reporter expression in HEK-293 cells; HEK-293 ATXN2-luciferase reporter, luminescence, 24 h; Potency, µM (doses to about 57 µM), without a hit: at the top dose activity change, negative = inhibition, usual class: inhibitors; 0.72% of 360,000 active; also: potency is read from the fitted curve at half-maximal effect; % is scaled to controls: 0 for no effect and ±100 for the full control effect; nearly all actives have a fitted effect of over 55% in size
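qHTS (up to 57 uM final) was run with 24 h compound exposure of reporter cells at 37 °C. Each well was multiplexed: SteadyGlo luminescence measured ATXN2-luciferase expression after a fluorogenic Gly-Phe-AFC viability readout (25 uM final).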
ATXN viability: reduces viability in counter-screen for ATXN expression inhibitors | S2 cells (HEK-293 line with an ATXN2-luciferase reporter) viability, CellTiter-Fluor protease fluorescence, 24 h | Potency, µM (series often up to 56.7 µM), actives largely listed as cytotoxic | 0.49% of 400,000 active | AID 651635; also: potency is read from the fitted curve at half-maximal effect; nearly all actives have a fitted effect of over 40% in size
HepG2 viability: counter-screen for TGF-b inhibitors: cytotoxicity in HepG2 cells; HepG2 CAGA-GFP viability, ATP luminescence, 18 h; Potency, µM (doses to about 46.1 µM), for inactives: top-dose activity change, negative = cytotoxicity, hits mostly cytotoxic; 0.76% of 410,000 active; AID 588856; also: potency is read from the fitted curve at half-maximal effect
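CellTiter-Glo luminescence gave cytotoxicity after 18 hours at 37 degrees C. The cells were HepG2 CAGA-GFP in 1% FBS DMEM, stimulated with 500 pg/mL TGF-beta after compound addition. %Activity was normalised to no-cell wells (complete cell-killing) and DMSO (no toxicity), and curves were fitted and classified.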
Numbers without * were called inactive; i = inactive; ? = inconclusive; / = no result given; ! = not active in a repeat. Compounds with a hit are over-represented: about 5.7% of the library has one in this group of screens. Unless noted, calls follow the shape of the dose curve; as a rule, active = well fitted curve in the direction sought with a large enough effect; inconclusive = small, poorly fitted or top-dose-only effect, or another doubt; inactive = no such curve, though single readings can be large; an effect the other way counts as inactive or inconclusive.

SMILES	IL1B secr inh	TGFb inhibitor	ATXN2 expr inh	ATXN viability	HepG2 viability
CCC(C)(C)C1CCc2[nH]nc(C(=O)N/N=C(\C)c3ccco3)c2C1 (stereo unspecified)	-87.3*	14.1µM*	-33.2%	?	-66.4%
OC(CNCCc1ccccc1)COc1ccc(OCC(O)CNCCc2ccccc2)cc1 (stereo unspecified)	-91.1*	?	28.2µM*	?	-89.9%
COc1ccc(C(=O)C2CCCN(Cc3cc(C)c(O)c(C)c3)C2)c(OC)c1 (stereo unspecified)	?	?	-25.6%	i	-0.1%
Cc1cc(C)c(C(N)=O)c(SCC(=O)c2ccc(Cl)cc2)n1	-20.5	-2.6%	0.0%	i	-32.9%
Cc1cc(Nc2ccccc2)nc2cc(O)ccc12	29.4	?	20.3%	i	-32.4%
CC1=CC(=O)C(C(C)C)=C/C1=N/OC(=O)c1cccc([N+](=O)[O-])c1	-100.6*	?	24.7%	i	-32.9%
Cc1ccccc1OCC(=O)NCC(=O)OCC(=O)c1ccc(Br)cc1	/	16.0%	/	/	5.0%
CCOc1cccc(CN2CCC(n3cc(C(=O)N4CCCCC4)nn3)CC2)c1O	/	/	/	i	/
CCOC(=O)C1(CCOc2ccccc2)CCN(Cc2cccc(OC)c2O)CC1	-84.9*	-10.4%	-26.8%	i	-24.7%
CC(C)(C)C(=O)O/N=C(\N)c1ccc(Oc2cc(Cl)cc(Cl)c2)c([N+](=O)[O-])c1	-60.7*	0.6%	7.7%	i	-2.7%
CCn1c(CSc2nc(C)cc(C)n2)nnc1SCC(=O)Nc1nc(-c2ccccc2)cs1	32.0	-5.2%	-9.3%	i	5.5%
Cc1cccc(Oc2ccc(NC(=O)CCC(=O)OCC(=O)c3ccc(Br)cc3)cc2)c1C	/	-4.9%	-9.9%	i	-90.6%
COc1cc(CNc2ccc(O)cc2)cc(Br)c1OCc1ccccc1	-7.7	22.4µM*	/	i	-69.4%
CCOc1ccc(NC(=O)CSc2nc3[nH]ncc3c(=O)n2-c2ccccc2OC)cc1	-65.8*	4.1%	4.9%	i	-5.8%
C=CC(C)(C)c1c(O)c(CC=C(C)C)c(O)c2c(=O)c3ccc(O)c(O)c3oc12	83.0	11.2µM*	?	28.2µM*	14.1µM*
CCc1ccc(NC(=O)CN2C(=O)C(c3ccc(C)cc3)=NC23CCCCC3)cc1	/	/	/	/	-17.3%
OCCCn1c(-c2ccccc2)csc1=Nc1ccccc1	-1.8	-21.4%	6.3%	?	-0.8%
COc1cc(OC)c(NC(=O)CCn2cccn2)cc1Cl	/	-4.1%	11.1%	i	13.3%
Cn1c(=O)c2c(-c3ccc(Br)cc3)n(CCc3ccccc3)cc2n(C)c1=O	/	10µM*	?	?	-54.3%
CC=CC(=O)N(CC)c1ccccc1C	/	/	-2.3%	/	/
COc1ccc(OC)c(NC(=O)Nc2nc(C(N)C(C)C)cs2)c1 (stereo unspecified)	-63.5*	7.2%	-23.5%	?	-48.1%
COc1ccccc1CNc1nc(Oc2cccc(F)c2)c2sccc2n1	-21.5	-12.4%	-3.6%	i	-4.5%
CC(C)(C)OC(=O)N1CCC(c2c(C(=O)NCCc3ccsc3)cnn2-c2ccccc2Cl)CC1	/	0.0%	/	/	-26.6%
Cc1c(NS(=O)(=O)c2ccc(NC(=O)CCC(=O)O)cc2)c(=O)n(-c2ccccc2)n1C	-71.1*	0.0%	3.6%	i	1.0%
CCCc1cc(NC(=O)CCl)n(-c2ccccc2)n1	-99.4*	?	-16.6%	?	-49.9%
SMILES	IL1B secr inh	TGFb inhibitor	ATXN2 expr inh	ATXN viability	HepG2 viability
COc1cc(NC(=O)c2cccnc2)ccc1NC(=O)c1ccccc1Cl	-65.7*	10.8%	-0.6%	i	-17.4%
CC1CCCC(C)N1CCCNC(=O)c1cc2c(s1)-c1ccccc1OC2 (stereo unspecified)	-9.1	?	?	i	14.1µM*
CC(=O)c1sc2c(c1OC(=O)c1ccc(Cl)cc1Cl)c(=O)n(-c1ccccc1)c(=S)n2-c1ccccc1	-60.2*	?	/	?	-35.1%
O=C(CN1C(=O)NC2(CCCC2)C1=O)NCc1cccc(Cl)c1	-59.0*	13.4%	7.5%	i	-0.8%
O=C(CCS(=O)(=O)c1ccc(F)cc1)Nc1nnc(-c2cccs2)o1	-64.8*	?	13.5%	?	0.2%
Cc1ccc(NC(=O)c2ncn(CCCN[C@H](C)c3cccc4ccccc34)n2)cc1C	-3.7	?	?	22.4µM*	-102.5%
COc1ccccc1OCc1nnc(-c2ccccc2)o1	/	/	/	/	-7.3%
COc1ccccc1CNC(=O)CCCCn1c(=O)c2ccccc2n(CC(=O)Nc2cccc(Cl)c2)c1=O	/	-22.5%	-3.0%	?	-16.8%
CCN(C(=O)CSc1ncc(S(=O)(=O)c2ccc(C)c(Cl)c2)c(=O)[nH]1)c1cccc(C)c1	/	-6.1%	-8.8%	i	-27.8%
CCn1c(=O)cc(SCC(=O)N2CCOCC2)c2ccccc21	-5.6	39.8%	17.2%	i	0.0%
O=C(NCCCN1CCOCC1)c1ccc(/C=C2\Oc3ccccc3N(Cc3ccccc3F)C2=O)cc1	3.5	2.6%	/	?	-86.6%
CN1/C(=C/c2cccc[n+]2C)Sc2ccccc21	-67.0*	?	?	i	-37.3%
CCOc1ccc(-n2c(-c3ccc(Br)cc3)c[n+]3c2CCCCC3)cc1	-78.9*	-20.2%	?	?	4.6%
CCOC(=O)c1ccc(N2CCN(c3ccccc3F)CC2)c(NC(=O)Nc2ccc(Cl)c(Cl)c2)c1	/	-5.0%	/	/	-25.1%
Cc1ccc(CN2C(=O)C[C@@H](NC(=O)OCC3c4ccccc4-c4ccccc43)C/C=C\C2c2ccc(C)cc2)cc1 (stereo partly specified)	-64.8*	?	-4.3%	i	-36.9%
CCn1cc(C(=O)O)c(=O)c2cc(F)c(N3CCN(C(=S)NC(=O)c4ccc(OC)cc4)CC3)cc21	12.7	-0.1%	/	i	-10.9%
CC1=CC(=NOC(=O)c2cccc([N+](=O)[O-])c2)C=C(C)C1=O	-85.0*	-6.8%	40.5%	?	-19.3%
COc1ccc(-c2csc(Nc3ccccn3)n2)cc1OC	-69.8*	?	50.2%	i	-31.3%
CCCCNc1c(-c2ccc(SC(C)CC)c(OC)c2)nc2ccc(C)cn12 (stereo unspecified)	-92.9*	?	?	?	20µM*
CCCCCCSc1cccc(-c2nc3cc(C)ccn3c2NCc2ccccc2)c1	-83.6*!	?	-23.6%	?	-38.4%
O=C(O)c1ccc(NC2=C/C(=N/S(=O)(=O)c3cccs3)c3ccccc3C2=O)cc1	-94.1*	14.1µM*	/	/	-107.7%
N#Cc1ccc(C(=O)N(Cc2ccco2)Cc2cccs2)cc1	/	0.9%	/	/	1.3%
